# Assay results: the supplement of paper PMC10646978
# ± gives the standard deviation.
# Key:
# Conditions in all cases: modulator concentration 10 µM
# [1] = test system: RAW-Dual (murine macrophage reporter line); experiment: NF-kB reporter (SEAP) activity fold change vs agonist alone; higher = enhanced NF-kB activity
# How it was run: (§1)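 RAW-Dual murine macrophage reporter cells were seeded at 50 000 per well in 384-well plates and pre-incubated 1 hour at 37 °C with compound pin-transferred to 10 μM final. After 1 hour, a PRR agonist was added and cells incubated overnight. Supernatant NF-κB (SEAP, QUANTI-Blue, 620 nm absorbance) and IRF (Lucia luciferase, QUANTI-Luc, luminescence) signals were divided by the mean agonist-only control on the same plate to give fold change. Two replicate plates were averaged, with errors by propagation.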
# [2] = test system: RAW-Dual (murine macrophage reporter line); experiment: IRF reporter (Lucia luciferase) activity fold change vs agonist alone; higher = enhanced IRF activity
# How it was run: as §1
# [3] = test system: RAW-Dual (murine macrophage reporter line); experiment: viability score (confluency relative to resting cells, overnight) (fraction); higher = more viable, active = viable (0.7 or more)
# How it was run: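 RAW-Dual macrophages in 384-well plates were incubated overnight with compound, final concentration 10 μM. Confluency images from IncuCyte were processed in IncuCyte software into two masks covering all imaged wells. The viability score is each well's confluency relative to resting cells, and a compound met the cutoff when both masks exceeded 70% of resting cells.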
# [4] = agonist: CpG ODN 1826 0.5 ug/mL
Compound,"NF-kB reporter [1, 4]",NF-kB reporter ([1]; agonist: LPS 0.1 ug/mL),NF-kB reporter ([1]; agonist: MPLA […]),IRF reporter ([2]; agonist: 3'3'-cGAMP 10 ug/mL),IRF reporter ([2]; agonist: LPS 0.1 ug/mL),IRF reporter ([2]; agonist: MPLA […]),viability score [3]
CCCOc1ccc(C=CC(=O)Nc2ccc(S(=O)(=O)Nc3ncccn3)cc2)cc1OC,0.938 ± 0.077,1.03 ± 0.06,0.963 ± 0.092,0.982 ± 0.035,1.27 ± 0.18,1.11 ± 0.23,1.01 (active)
Br.Fc1ccc(-c2csc(Nc3ccc4c(c3)OCO4)n2)cc1,0.871 ± 0.076,0.946 ± 0.066,1.02 ± 0.038,0.315 ± 0.022,1.03 ± 0.076,1.29 ± 0.12,0.999 (active)
C=CCN1CCCC1CNC(=O)c1cc2nn[nH]c2cc1OC.Cl (centres undefined),0.987 ± 0.2,1.05 ± 0.16,0.962 ± 0.14,0.917 ± 0.045,1.3 ± 0.31,0.93 ± 0.07,0.999 (active)
O=C(c1cc2cc(F)ccc2s1)N1CCc2ncncc2C1,1.05 ± 0.099,1.03 ± 0.083,0.898 ± 0.063,0.927 ± 0.064,1.23 ± 0.14,1.12 ± 0.3,1.01 (active)
CN1CCN(C2=Nc3cc(Cl)ccc3Nc3ccccc32)CC1,0.713 ± 0.058,0.941 ± 0.057,1.13 ± 0.1,0.924 ± 0.064,1.47 ± 0.11,1.46 ± 0.12,0.981 (active)
O=C1OC(CNS(=O)(=O)c2ccccc2Cl)CN1c1ccc(Cl)c(Cl)c1 (centres undefined),1.08 ± 0.078,1.22 ± 0.11,0.926 ± 0.058,1.13 ± 0.06,1.11 ± 0.068,1.08 ± 0.24,1.01 (active)
COC(CNC(=O)c1cccc(Cl)c1)c1ccccc1C (centres undefined),0.774 ± 0.038,0.876 ± 0.092,0.958 ± 0.075,0.965 ± 0.059,1.22 ± 0.23,1.37 ± 0.34,0.999 (active)
O=[N+]([O-])c1ccc(OCC(O)CN2CCN(c3ccccc3)CC2)cc1 (centres undefined),0.91 ± 0.072,1.02 ± 0.059,0.964 ± 0.086,0.982 ± 0.024,1.42 ± 0.19,1.15 ± 0.15,1.01 (active)
CSc1nc2ccc(Nc3nc(N4CCCC4)nc(N4CCCC4)n3)cc2s1,0.838 ± 0.086,0.962 ± 0.06,1.05 ± 0.096,0.906 ± 0.043,1.31 ± 0.13,1.55 ± 0.15,1.02 (active)
CCS(=O)(=O)N1CCN(c2ccc(Nc3ncc(C(N)=O)c(NC4CC4)n3)cc2)CC1.Cl,1.08 ± 0.046,0.355 ± 0.033,0.622 ± 0.042,0.0973 ± 0.0051,0.301 ± 0.072,0.324 ± 0.081,0.899 (active)
COc1ccc(-c2cc(CNC(=O)C3CCC3)no2)cc1,1.15 ± 0.075,1.02 ± 0.1,0.934 ± 0.034,0.877 ± 0.052,1.06 ± 0.086,0.986 ± 0.23,0.995 (active)
O=C(OCCN1CCCCC1)c1ccc(O)cc1,1.01 ± 0.081,1.06 ± 0.07,1.03 ± 0.04,1.08 ± 0.077,1.03 ± 0.047,1.07 ± 0.18,1 (active)
Cc1ccc(C(=O)NC2CCN(c3ccc4nncn4n3)C2)c(C)c1 (centres undefined),0.957 ± 0.13,1.02 ± 0.081,1.15 ± 0.15,1.03 ± 0.066,0.995 ± 0.18,0.935 ± 0.42,1 (active)
CC1CCN(c2cc(N3CCNCC3)ncn2)CC1,0.972 ± 0.32,1.08 ± 0.054,1.02 ± 0.069,0.932 ± 0.032,1.11 ± 0.17,1.26 ± 0.26,0.997 (active)
COc1ncc(-c2ccc3nccc(-c4ccnnc4)c3c2)cc1NS(=O)(=O)c1ccc(F)cc1F,1.56 ± 0.067,1.79 ± 0.14,3.01 ± 0.16,0.389 ± 0.051,1.2 ± 0.1,2.66 ± 0.33,0.33 (inactive)
Cc1c(-c2ccccc2)oc2c(C(=O)OCCN3CCCCC3)cccc2c1=O.Cl,1.21 ± 0.31,1.01 ± 0.075,0.977 ± 0.067,0.883 ± 0.052,1.35 ± 0.22,1.35 ± 0.16,1.01 (active)
CC1CCC2C(C)(C)C3CC12CCC3(C)O (centres undefined),1.04 ± 0.081,0.883 ± 0.11,0.965 ± 0.094,0.999 ± 0.052,1.15 ± 0.16,1.25 ± 0.23,1.05 (active)
COc1ccccc1-c1nnc(NC(=O)c2cc(C)nn2C)o1,1.08 ± 0.11,1 ± 0.079,1.01 ± 0.08,0.945 ± 0.034,0.965 ± 0.064,0.953 ± 0.17,0.998 (active)
O=C(Cn1cnc(-c2ccc(F)cc2)cc1=O)N1CCOCC1,0.891 ± 0.06,1.07 ± 0.13,1.18 ± 0.075,1.04 ± 0.047,1.3 ± 0.27,1.44 ± 0.45,0.99 (active)
COc1ccc(CNC(=O)c2cnc3n(c2=O)CCS3)cc1,1.21 ± 0.29,1.04 ± 0.055,2.54 ± 1.4,0.934 ± 0.038,1.1 ± 0.15,1.25 ± 0.19,1 (active)
Oc1nc[nH]n1,1.05 ± 0.087,0.927 ± 0.067,1.02 ± 0.022,1 ± 0.06,0.923 ± 0.04,0.838 ± 0.074,1 (active)
CN1CCN(C2=Nc3ccccc3Oc3ccc(Cl)cc32)CC1.O=C(O)CCC(=O)O,0.411 ± 0.052,0.796 ± 0.081,1.07 ± 0.1,0.548 ± 0.12,0.722 ± 0.13,0.672 ± 0.15,0.92 (active)
O=C(Nc1ccc(NS(=O)(=O)c2ccc(Cl)cc2)cc1)c1ccccc1,1 ± 0.082,1.03 ± 0.091,0.911 ± 0.07,0.977 ± 0.03,1.26 ± 0.091,0.955 ± 0.3,1.02 (active)
CCOC(=O)C(CCc1ccccc1)NC(C)C(=O)N1C(C(=O)O)CC2CCCC21 (centres undefined),1.01 ± 0.28,0.998 ± 0.068,1.07 ± 0.072,0.878 ± 0.055,1.28 ± 0.21,1.34 ± 0.23,0.989 (active)
O=C(Cc1ccccc1)NCC(O)Cn1ccccc1=O (centres undefined),0.84 ± 0.037,0.9 ± 0.12,1.02 ± 0.067,1.04 ± 0.072,1.26 ± 0.25,1.43 ± 0.42,1 (active)
O=C(O)C=Cc1ccc(S(=O)(=O)NCc2cccnc2)cc1,0.751 ± 0.077,0.82 ± 0.049,1.02 ± 0.091,1.02 ± 0.062,1.46 ± 0.098,1.72 ± 0.19,1.01 (active)
CC(C)(C)C1CCc2c(sc(NC(=O)c3ccc(F)cc3)c2C(N)=O)C1 (centres undefined),0.981 ± 0.16,0.999 ± 0.12,1 ± 0.13,0.914 ± 0.041,1.24 ± 0.3,1.24 ± 0.21,0.56 (inactive)
